Records with an inconclusive call do not appear. Values without a mark were called inactive. Calls of active or inactive are those of the source. Calls come from the whole dose curve; as a rule, active = well fitted cell-killing curve with a large enough effect; inconclusive = small, poorly fitted or top-dose-only effect, or effect the other way; inactive = no such curve, though single readings can be large or run the other way.
assay: Viability qHTS for spleen associated tyrosine kinase inhibitor (SYKi) naive MV4-11 cells (AID 1963823); settings: MV4-11 AML viability, CellTiter-Glo luminescence, 72 h; series mostly up to 45 µM; note: nearly all actives have a fitted effect of over 40% in size
Method in brief: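 SYK inhibitor-naive MV4-11 cells, 500 per well, exposed to compounds for 72 hr at 37 C, 5% CO2. Viability read as CellTiter-Glo luminescence after 10 min at room temperature.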
Potency is the fitted concentration of half-maximal effect.

Compound	viability (% of control)	Potency
C[C@@H]1CC[C@]2(C(=O)O[C@@H]3O[C@H](CO[C@@H]4O[C@H](CO)[C@@H](O)[C@H](O)[C@H]4O)[C@@H](O)[C@H](O)[C@H]3O)CC[C@]3(C)C(=CCC4[C@@]5(C)CC[C@H](O)[C@](C)(C(=O)O)C5CC[C@]43C)[C@@H]2[C@]1(C)O (stereo not given in full)	70.3% [at 9.25 µM]	–
CC1(O)CCC2C(C(=O)O)=COC(OC3OC(CO)C(O)C(O)C3OC(=O)/C=C/c3ccc(O)cc3)C21 (stereo not given)	–	inactive
CC(=O)OC1(C)CC(O)C2(O)C=COC(OC3OC(CO)C(O)C(O)C3O)C12 (stereo not given)	–	inactive
COc1cc(/C=C/C(=O)O[C@@H]2C[C@](O)(C(=O)O)C[C@@H](O)[C@H]2O)ccc1O	–	inactive
O=C(COc1ccc(C(=O)c2ccccc2)cc1)NC1CCN(Cc2ccccc2)CC1	–	9200 nM (active)
COc1cc2c(cc1O)CC[C@@H]1[C@@H]2CC[C@]2(C)[C@@H](O)CC[C@@H]12	–	833 nM (active)
COC(=O)CCc1cc2ccoc2c(OC)c1O[C@@H]1O[C@H](CO)[C@@H](O)[C@H](O)[C@H]1O	–	inactive
COc1cc2ncnc(Sc3nnc(C)s3)c2cc1OC	–	820 nM (active)
Cc1cc(N2CCCCC2)nc2ccccc12	–	inactive
CC1OC(OC2C(C)OC(OC3C(O)C(CO)OC(O[C@H]4CC[C@@]5(C)C(CC[C@]6(C)C5CC=C5C7[C@@H](C)[C@H](C)CC[C@]7(C(=O)O)CC[C@]56C(=O)O)C4(C)C)C3O)C(O)C2O)C(O)C(O)C1O (stereo not given in full)	75.5% [at 9.25 µM]	–
O=C(OC1C=C(CO)C2C(OC3OC(CO)C(O)C(O)C3O)OC=CC12O)c1ccc(O)cc1 (stereo not given)	–	inactive
CCC(C)C(=O)OC1CC(O)C23C4OCC5(C(O)CC2C1(C)C(O)O4)C3C(=O)CC1(C)C(c2ccoc2)CC2OC215 (stereo not given)	–	893 nM (active)
CC(=O)c1c(O)cc2c(c1C)C(=O)CC(O)C2 (stereo not given)	–	inactive
C=C(C)[C@@H](C)[C@H]1O[C@]23C[C@]4(CO2)C(CCC2[C@@]5(C)CC[C@H](O[C@@H]6OC[C@H](O)[C@H](O[C@@H]7O[C@H](CO)[C@@H](O)[C@H](O)[C@H]7O)[C@H]6O[C@@H]6O[C@@H](CO)[C@H](O)[C@H]6O)C(C)(C)C5CC[C@]24C)C3[C@@](C)(O)[C@@H]1OC(C)=O (stereo not given in full)	73.4% [at 9.25 µM]	–
NC1(C(=O)NC(CCO)c2ccc(Cl)cc2)CCN(c2ncnc3[nH]ccc23)CC1 (stereo not given)	–	2310 nM (active)
CC1=CC(=O)CC(C)(C)C1/C=C/C(C)OC1OC(COC2OCC(O)C(O)C2O)C(O)C(O)C1O (stereo not given)	–	inactive
CC(=O)OC1C=C(C(=O)O)C2(CO)CCC(C)C(C)(CCc3ccoc3)C2C1 (stereo not given)	–	inactive
C=C(C)C(=O)OC1CC2(C)OC(=CC2=O)C(=C)CC2OC(=O)C(COC)C12 (stereo not given)	–	1610 nM (active)
CC(=O)O[C@@H]1[C@H](O[C@@H]2OC[C@](O)(CO)[C@H]2O)[C@@H](O[C@@H]2O[C@@H](C)[C@H](O)[C@@H](O[C@@H]3O[C@H](CO)[C@@H](O)[C@H](O)[C@H]3O)[C@H]2O)[C@H](OC(=O)[C@]23CCC(C)(C)C[C@H]2C2=CCC4[C@@]5(C)C[C@H](O)[C@H](O[C@@H]6O[C@H](C(=O)O)[C@@H](O)[C@H](O)[C@H]6O)[C@@](C)(C(=O)O)C5CC[C@@]4(C)[C@]2(C)CC3)O[C@@H]1C (stereo not given in full)	95.7% [at 9.25 µM]	–
Cc1cc(C)cc(C(=O)NOCCCCCC(=O)NO)c1	–	920 nM (active)
